From paper PMC3218832

Experiments:
Experiment in all cases: protein binding microarray; high values mean tight binding
Settings in all cases: dsDNA, one strand shown
RELARELA (p65 homodimer) = RELARELA (p65 homodimer) (Homo sapiens, UniProt Q04206 1-307)
p50p50 homodimer = p50p50 homodimer (Homo sapiens, UniProt P19838 7-356)
p52p52 homodimer = target: T1, p52p52 homodimer (Homo sapiens, UniProt Q00653 4-332)
T1 sequence: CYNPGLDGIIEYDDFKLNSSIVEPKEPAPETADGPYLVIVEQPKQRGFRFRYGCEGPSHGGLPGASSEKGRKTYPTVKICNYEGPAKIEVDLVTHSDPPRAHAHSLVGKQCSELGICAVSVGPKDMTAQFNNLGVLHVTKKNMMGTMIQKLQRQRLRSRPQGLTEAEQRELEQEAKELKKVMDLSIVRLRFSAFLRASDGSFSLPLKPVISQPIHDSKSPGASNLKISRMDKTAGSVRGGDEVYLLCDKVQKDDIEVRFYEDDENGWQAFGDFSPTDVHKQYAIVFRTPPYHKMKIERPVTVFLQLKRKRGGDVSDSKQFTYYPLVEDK

[1] = target: RELA (p65) subunit of heterodimer;p50 subunit (Homo sapiens;Homo sapiens, UniProt Q04206;P19838 1-307;7-356)
Sequence of RELA (p65) subunit of heterodimer;p50 subunit (Q04206 1-307, chain 1 of 2): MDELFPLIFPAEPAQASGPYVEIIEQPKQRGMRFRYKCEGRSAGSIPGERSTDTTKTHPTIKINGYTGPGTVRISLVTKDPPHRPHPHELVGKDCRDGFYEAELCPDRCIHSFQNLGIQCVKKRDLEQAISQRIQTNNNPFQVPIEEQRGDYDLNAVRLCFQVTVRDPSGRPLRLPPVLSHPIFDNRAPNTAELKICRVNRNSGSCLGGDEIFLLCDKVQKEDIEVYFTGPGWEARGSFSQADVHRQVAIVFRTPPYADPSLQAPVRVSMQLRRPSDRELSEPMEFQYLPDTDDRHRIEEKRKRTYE
Sequence of RELA (p65) subunit of heterodimer;p50 subunit (P19838 7-356, chain 2 of 2): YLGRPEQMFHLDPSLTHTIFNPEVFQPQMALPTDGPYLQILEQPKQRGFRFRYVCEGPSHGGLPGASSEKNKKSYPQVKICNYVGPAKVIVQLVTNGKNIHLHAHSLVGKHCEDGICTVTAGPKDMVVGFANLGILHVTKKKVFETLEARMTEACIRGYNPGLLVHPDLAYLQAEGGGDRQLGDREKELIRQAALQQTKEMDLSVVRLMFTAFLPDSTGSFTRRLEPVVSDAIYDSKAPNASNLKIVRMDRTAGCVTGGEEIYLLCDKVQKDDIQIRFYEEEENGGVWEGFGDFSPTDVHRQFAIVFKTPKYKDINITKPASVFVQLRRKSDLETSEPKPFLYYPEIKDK

[2] = target: RELA (p65) subunit of heterodimer;p52 subunit (Homo sapiens;Homo sapiens, UniProt Q04206;Q00653 1-307;4-332)
RELB subunit;p50 subunit = RELB subunit;p50 subunit (Homo sapiens;Homo sapiens, UniProt Q01201;P19838 120-401;7-356)
RELB subunit;p52 subunit = target: T2, RELB subunit;p52 subunit (Homo sapiens;Homo sapiens, UniProt Q01201;Q00653 120-401;4-332)
T2 sequence 1: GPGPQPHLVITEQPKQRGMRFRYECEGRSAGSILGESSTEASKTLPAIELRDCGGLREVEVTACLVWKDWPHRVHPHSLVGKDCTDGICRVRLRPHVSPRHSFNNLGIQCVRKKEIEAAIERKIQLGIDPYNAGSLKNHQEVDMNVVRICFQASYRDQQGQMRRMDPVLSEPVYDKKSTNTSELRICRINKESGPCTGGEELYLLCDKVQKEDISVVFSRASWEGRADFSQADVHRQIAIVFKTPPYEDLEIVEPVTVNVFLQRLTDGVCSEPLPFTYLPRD
T2 sequence 2: T1 sequence

[3] = target: C-Rel subunit;p50 subunit (Homo sapiens;Homo sapiens, UniProt Q04864;P19838 1-285;7-356)
[4] = target: T3, C-Rel subunit;p52 subunit (Homo sapiens;Homo sapiens, UniProt Q04864;Q00653 1-285;4-332)
T3 sequence 1: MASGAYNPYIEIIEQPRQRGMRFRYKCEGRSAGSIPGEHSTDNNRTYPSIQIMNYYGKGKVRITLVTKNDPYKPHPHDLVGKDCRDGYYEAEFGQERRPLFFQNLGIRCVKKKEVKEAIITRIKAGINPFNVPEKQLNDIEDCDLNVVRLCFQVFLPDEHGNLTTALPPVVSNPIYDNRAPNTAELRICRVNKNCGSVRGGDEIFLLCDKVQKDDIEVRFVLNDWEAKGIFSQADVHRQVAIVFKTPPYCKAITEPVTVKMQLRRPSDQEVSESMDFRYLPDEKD
T3 sequence 2: T1 sequence

Sequence of p50p50 homodimer (P19838 7-356): as the sequence (P19838 7-356, chain 2 of 2) above
Sequence of RELARELA (p65 homodimer) (Q04206 1-307): as the sequence (Q04206 1-307, chain 1 of 2) above

Sequence	binding signal (RELARELA (p65 homodimer)) [z-score]	binding signal (p50p50 homodimer) [z-score]	binding signal (p52p52 homodimer) [z-score]	binding signal [1] [z-score]	binding signal [2] [z-score]	binding signal (RELB subunit;p50 subunit) [z-score]	binding signal (RELB subunit;p52 subunit) [z-score]	binding signal [3] [z-score]	binding signal [4] [z-score]
CGATGGATCCT	-0.596	-1.5	-0.616	-1.04	-1	-1.33	-1.12	-1.59	-1.01
AGAATTTCCCC	3.09	1.24	2.64	2.2	2.3	2.59	2.28	1.85	2.29
CGAGGGCCCCC	-0.934	0.101	-0.0825	0.0405	-0.0107	0.199	0.202	-0.0359	0.137
GGGATGCCCCT	1.02	0.778	2.65	1.78	2.07	1.74	1.82	1.22	2.2
AAAGGAACCCC	-0.25	0.367	0.122	0.18	0.127	0.118	0.351	0.41	0.175
CAATACATCCC	-0.0719	-0.836	-0.518	-0.774	-0.7	-0.646	-0.575	-0.971	-0.69
CAAAGTCCCCT	0.169	1.47	1.68	1.79	1.67	2.07	1.96	1.43	1.57
GGGGGCCTCCC	0.3	0.557	2.41	1.24	1.91	1.21	1.09	1	1.46
AGGAGGTCCCC	0.488	0.454	0.466	0.767	0.75	0.631	0.644	0.617	0.715
GAAAGACCCCC	-0.269	0.985	0.754	1.12	1.17	0.92	1.03	0.485	0.846
AGGTAGCTCCT	-0.716	-0.916	-0.638	-0.909	-0.901	-0.802	-0.975	-1.36	-0.889
GAGTGCCCCCT	-0.00724	1.11	0.614	0.954	0.871	0.913	1.16	0.836	0.745
CGGTAAACCCT	0.285	-0.188	0.217	-0.158	0.0419	-0.151	-0.0534	-0.122	0.186
GGGGATTCCCT	3.57	1.37	3.18	2.6	3.05	2.45	2.75	2.76	3.46
CAGAGTATCCT	-0.548	-1.79	-0.651	-0.987	-1	-1.11	-0.991	-1.45	-1
